Experimental data reported in PubChem BioAssay (Tox21).
Several values for one entry are separate records, joined by “and”; a condition that tells them apart may be missing. Equal values may be shown once. Inconclusive results are not listed. Where a call stands in place of a potency, no number is given. Where a structure was tested more than once in an assay, its records may differ in their call. Activity calls are given as the source filed them. The call rests on the fitted dose curve; in most records, active means well fitted activation curve with a large enough effect in the repeat runs; inconclusive means weak or mixed curves; inactive means no such curve, though single readings can be large or run the other way. Starred links: 1 amine or outer side, 2 acyl side, 3 side chain; linkers in the order of their positions; H or OH if unused. Positions of bridges follow the written chain, without caps; N, C: chain ends. Non-standard residues stand in square brackets, D forms with d. Residues, ends and D or L forms follow the SMILES beside them. Chains are numbered I, II in the order given. Actinocin(9to1) = Cc1c2oc3c(C)ccc(C(=O)[*:1])c3nc-2c(C(=O)[*:2])c(N)c1=O; NMeV = CN[C@H](C(=O)O)C(C)C; Sar = CNCC(=O)O

Target: Aryl hydrocarbon receptor (Homo sapiens) (UniProt P35869)
Sequence (P35869 whole entry, looked up): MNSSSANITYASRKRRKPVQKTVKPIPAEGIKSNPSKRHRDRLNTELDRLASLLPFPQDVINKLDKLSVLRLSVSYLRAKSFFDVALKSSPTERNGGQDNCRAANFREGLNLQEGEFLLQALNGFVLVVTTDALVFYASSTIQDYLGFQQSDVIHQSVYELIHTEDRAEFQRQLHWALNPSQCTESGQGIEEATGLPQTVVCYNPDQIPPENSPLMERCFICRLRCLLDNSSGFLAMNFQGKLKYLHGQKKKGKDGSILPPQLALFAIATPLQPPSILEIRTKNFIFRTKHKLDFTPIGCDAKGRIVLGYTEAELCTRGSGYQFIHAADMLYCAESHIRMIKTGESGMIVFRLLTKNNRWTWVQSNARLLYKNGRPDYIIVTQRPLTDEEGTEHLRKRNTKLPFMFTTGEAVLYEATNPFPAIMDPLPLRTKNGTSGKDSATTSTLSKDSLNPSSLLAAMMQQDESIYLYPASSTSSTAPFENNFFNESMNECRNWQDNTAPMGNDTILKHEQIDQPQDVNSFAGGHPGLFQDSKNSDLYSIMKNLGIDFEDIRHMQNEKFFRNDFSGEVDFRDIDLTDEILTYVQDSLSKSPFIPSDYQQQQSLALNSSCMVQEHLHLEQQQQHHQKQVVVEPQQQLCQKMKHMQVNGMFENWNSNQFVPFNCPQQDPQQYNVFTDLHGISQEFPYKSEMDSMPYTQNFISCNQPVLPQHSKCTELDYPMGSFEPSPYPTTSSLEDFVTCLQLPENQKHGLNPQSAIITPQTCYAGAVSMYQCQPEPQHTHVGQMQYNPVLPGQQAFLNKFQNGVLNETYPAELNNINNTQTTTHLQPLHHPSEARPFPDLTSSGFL
Assay: qHTS assay to identify small molecule that activate the aryl hydrocarbon receptor (AhR) signaling pathway (AID 743085); further: nearly all actives have a fitted effect of over 15% in size;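 on activation: HG2L7.5c1 human HepG2 liver cells with stably integrated DRE-driven firefly reporter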
Details: HepG2 AhR-luc (HG2L7.5c1), luciferase, 24 h; series mostly up to 70.3 µM; activation: at the top concentration
Excerpt: U.S. Tox21 Program National Center for Advancing Translational Sciences [NCATS] NIH Chemical Genomics Center [NCGC] U.S. Environmental Protection Agency [EPA] National Institutes of Environmental Health Sciences [NIEHS] National Toxicology Program [NTP] U.S. Food and Drug Administration [FDA] Tox21 Assay overview: The Aryl hydrocarbon Receptor (AhR), a member of the family of basic helix-loop-helix transcription factors, is crucial to adaptive responses to environmental changes. AhR mediates cellular responses to environmental pollutants such as aromatic hydrocarbons through induction of phase I and II enzymes but also interacts with other nuclear receptor signaling pathways. A cell based HepG2-AhR-luc assay (HG2L7.5c1 cell line, developed by Dr. Michael S. Denison, University of California at Davis, was used to assess the activation of AhR. HepG2 (human hepatocellular carcinoma) cells were stably transfected with an Ah receptor-responsive firefly luciferase reporter gene plasmid containing 20 dioxin responsive elements and luciferase reporter gene. Increased luciferase activity can be used to identify the compounds that induce AhR activation.
Tox21 Assay Protocol Summary: 4000 cells in 5 uL/well were dispensed into white wall/solid bottom 1536-well plates using a Multidrop Combi (Thermo Fisher Scientific Inc., Waltham, MA) dispenser. After the assay plates were incubated at 37C for 5 h, 23 nL of compound or DMSO vehicle was transferred to the assay plates by a pintool station (Kalypsys, San Diego, CA). The plates were incubated at 37C for 24 hr. After 1 ul/well of CellTiter-Fluor reagent (Promega, Madison, WI) was added into the assay plates using a Flying Reagent Dispenser (FRD) (Aurora Discovery, CA), the assay plates were incubated at 37C for 30 min. The fluorescence intensity in the plates was measured using a ViewLux plate reader (PerkinElmer, Shelton, CT), followed by the addition of 4 uL of ONE-Glo Luciferase Assay reagent (Promega) using an FRD (Aurora Discovery). After the assay plates were incubated at room temperature for 30 min, luminescence intensity was measured using a ViewLux plate reader (Perkin Elmer).
Potency means the concentration at half of the fitted maximal effect.

SMILES	Potency	activation
CCCCCCC(O)CCCCCCCCCCC(=O)O (stereo not given)	inactive	–
CCc1ccc(C(c2ccc(CC)cc2)C(Cl)Cl)cc1	inactive	–
COC(=O)/C=C/c1ccccc1	–	-0.381% (inactive)
BrC1CCC(Br)C(Br)CCC(Br)C(Br)CCC1Br (stereo not given)	inactive	–
Oc1ccc(Cl)cc1Cc1cc(Cl)ccc1O	inactive	–
CCCNC(C)C(=O)Nc1ccccc1C (stereo not given)	–	-0.748% (inactive)
Cc1cccc([N+](=O)[O-])c1C(=O)O	–	1.01% (inactive)
Nc1nc(=S)c2[nH]cnc2[nH]1	inactive and 61.1 µM (active)	–
NCCO	inactive	–
CC(=O)O[C@]1(C(C)=O)CC[C@H]2[C@@H]3C[C@H](C)C4=CC(=O)CC[C@]4(C)[C@H]3CC[C@@]21C	inactive	–
CCCC(=O)c1ccccc1	–	-0.921% (inactive)
CC1=CC(=O)c2ccccc2C1=O	6.68 µM (active) and 24.3 µM (active)	–
Cc1occc(=O)c1OC(=O)C(C)C	–	0.593% (inactive)
Cc1c2oc3c(C)ccc(C(=O)N[C@@H]4C(=O)N[C@H](C(C)C)C(=O)N5CCC[C@H]5C(=O)N(C)CC(=O)N(C)[C@@H](C(C)C)C(=O)O[C@@H]4C)c3nc-2c(C(=O)N[C@@H]2C(=O)N[C@H](C(C)C)C(=O)N3CCC[C@H]3C(=O)N(C)CC(=O)N(C)[C@@H](C(C)C)C(=O)O[C@@H]2C)c(N)c1=O (I: T[dV]P[Sar][NMeV] / II: T[dV]P[Sar][NMeV]; ester I:1-I:C, II:1-II:C; linker I:N-II:N via Actinocin(9to1))	–	0.456% (inactive)
O=C(O)c1cccc(C(=O)O)c1	inactive	–
C=CC(=O)OCCCCCCCC	–	-0.223% (inactive)
COc1ccc(CCN2CCC(Nc3nc4ccccc4n3Cc3ccc(F)cc3)CC2)cc1	inactive	–
c1ccc2c(c1)CCCC2C1=NCCN1 (stereo not given)	–	-0.216% (inactive)
CCCCC(CC)COC(=O)CC(C(=O)OCC(CC)CCCC)S(=O)(=O)O (stereo not given)	inactive	–
CC[C@H]1CN2CCc3cc(OC)c(OC)cc3[C@@H]2C[C@@H]1C[C@H]1NCCc2cc(OC)c(OC)cc21	inactive	–

SMILES	Potency	activation
NC(=Nc1ccccc1)Nc1ccccc1	inactive and 19.3 µM (active)	–
CC1COC(=O)O1 (stereo not given)	inactive	–
CC(C)(C)NCC(O)c1cc(O)cc(O)c1 (stereo not given)	–	-0.544% (inactive)
CC(C)(c1ccccc1)c1ccc(Nc2ccc(C(C)(C)c3ccccc3)cc2)cc1	inactive	–
CC(N)=O	–	-0.453% [at 260 µM] (inactive)
O=C1Nc2ccccc2C1(c1ccc(O)cc1)c1ccc(O)cc1	–	2.41% (inactive)
O=C(O[C@@H]1Cc2c(O)cc(O)cc2O[C@@H]1c1cc(O)c(O)c(O)c1)c1cc(O)c(O)c(O)c1	inactive	–
c1ccc2c(c1)-c1cccc3c1c-2cc1ccccc13	8.43 µM (active) and 6.86 µM (active)	–
CC[C@@H](N)CO	–	-0.811% [at 95 µM] (inactive)
Nc1cc(S(=O)(=O)O)cc2cc(S(=O)(=O)O)cc(O)c12	inactive	–
c1ccc2n[nH]nc2c1	inactive	–
O=C(O)CP(=O)(O)O	–	-0.951% (inactive)
Cc1ccc(S(=O)(=O)Oc2ccc(N=Nc3ccc(-c4ccc(N=Nc5c(O)ccc6cc(S(=O)(=O)O)cc(S(=O)(=O)O)c56)c(C)c4)cc3C)cc2)cc1	inactive	–
CCN(CC)C(=S)SSC(=S)N(CC)CC	inactive	–
NC(Cc1ccc(Cl)cc1)C(=O)O (stereo not given)	–	3.72% (inactive)
CCC(C)(C)C(=O)O[C@H]1C[C@@H](C)C=C2C=C[C@H](C)[C@H](CC[C@@H]3C[C@@H](O)CC(=O)O3)[C@H]21	inactive	–
OCCN1CCNCC1	inactive	–
O=c1n(CC2CO2)c(=O)n(CC2CO2)c(=O)n1CC1CO1 (stereo not given)	inactive	–
CO[Si](OC)(OC)c1ccccc1	–	-1.05% (inactive)
Cc1ccc(-c2cc(C(F)(F)F)nn2-c2ccc(S(N)(=O)=O)cc2)cc1	inactive	–
